Measurements published in the supplement of paper PMC6555819.

test system: LXRa homodimer (NR concentration 270 nM); test: PBM binding z-score (relative to random genomic background probes); higher = stronger binding; sequences stand for … in GC…GCGATTGACAGCGTAGAATGAAGG
Outline: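 Custom Agilent 4×180K protein-binding microarrays carried double-stranded probes. Their 34-nt variable regions held direct-repeat seeds, single-nucleotide variants, half-site ablations and random human genomic background sequences. Arrays were incubated 1 h with ligand-free nuclear receptor dimers in PBS pH 7.4, 2% milk, 0.02% Triton X-100, 1 mM DTT, 0.2 mg/mL BSA and 0.4 mg/ml salmon testes DNA. Antibodies against each partner (one per run) detected binding, and scanned fluorescence was regression-normalized. Binding z-scores use random background probes as reference.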

**Q.** For CAAACTAGGACAAGAGGTCAAAGTCCGCTTCCCG, which PBM binding z-score is on record?
**A.** 5.89

**Q.** GGAACAAGGGCAAAGTTGATAGCATCTGTCGACG was tested. Which PBM binding z-score did it give?
**A.** -0.274

**Q.** For ACTTACGGGTCAAAGAGGTTATAGCACGCGTATA, which PBM binding z-score is on record?
**A.** 1.34

**Q.** CCGACTGGGGCATAAGGTTACCAGAAGCCAGCCC was tested. Which PBM binding z-score did it give?
**A.** -0.288

**Q.** For ACTATTAGTTGAGACGAGAGCAACCGATAGGTTG, which PBM binding z-score is on record?
**A.** -0.161

**Q.** TCGAGTAGGTTAGTCAGGGCATTCAGCCAACATA was tested. Which PBM binding z-score did it give?
**A.** -0.126

**Q.** How did the PBM binding z-score turn out when TCGAGTAGGTGAGGGGCATTCAGAATGGCGTCGA was run?
**A.** -0.49

**Q.** For ATATGTAGGTTAAGGTTCATTCAGGTTGGTTCGC, which PBM binding z-score is on record?
**A.** 3.61

**Q.** Which PBM binding z-score does the source give for AGAATGAGGTTATTCGTAGATCAGGGAAGAAAGT here?
**A.** 0.0908

**Q.** GCGACTGGGGCACAGCAGGTTACCATAAGGTTGG was tested. Which PBM binding z-score did it give?
**A.** -0.715

**Q.** For GGAACGCGGGCATTCGAGTTGATAGCATGGCGAT, which PBM binding z-score is on record?
**A.** -0.588

**Q.** With CCTACTGGGCTACGAAAGGTCATTGATTCAGTGA as the sequence, how does the PBM binding z-score read?
**A.** 6.54

**Q.** Which PBM binding z-score does the source give for ACTTACCGGTCAACGAGGTTATAGCACGCGTATA here?
**A.** 2.47

**Q.** CTCGAAAGGTCGTGCTCAGGTGAGGATACCAAAC was tested. Which PBM binding z-score did it give?
**A.** 0.268

**Q.** With GCTATGAGTTGAAAGGGCAACCGAATGATTCTCG as the sequence, how does the PBM binding z-score read?
**A.** -0.0384

**Q.** Which PBM binding z-score does the source give for ATTTGTAGGTTAAGGGTCATTCAGGTTGGTTCGC here?
**A.** 4.38

**Q.** TATTGTAGATCAAGCAGGTTAAGAAAGCCTGAGT was tested. Which PBM binding z-score did it give?
**A.** -0.0497

**Q.** Which PBM binding z-score does the source give for CGTCATAGTTCAACTAAGGTAACGTAAAGCACGC here?
**A.** 1.02

**Q.** For TGTCAAAGTTCAAAGGTAACCTAAGTATCCACAC, which PBM binding z-score is on record?
**A.** 4.99

**Q.** Which PBM binding z-score does the source give for CGTCCATGGTCAGAGAGGTCAGTGAATGCCGAGT here?
**A.** 0.897

**Q.** How did the PBM binding z-score turn out when ACTCGGAGGACAAAGGTCAGAGGTACGCCAGTGA was run?
**A.** 1.7

**Q.** For CTCGAAAGGTCGGTTTAGGTGAGTATACGGATAA, which PBM binding z-score is on record?
**A.** -0.093

**Q.** For TAGCCTAGGTCATGGGGGCCAGTATAGTGTCGGC, which PBM binding z-score is on record?
**A.** 0.742

**Q.** ATCTCTAGGTAAAAGTTCAGGGAATCCCGAGGAT was tested. Which PBM binding z-score did it give?
**A.** 1.26

**Q.** For CTCGAAAGGTCGTGCTCAGGTGTGTATACCAAAC, which PBM binding z-score is on record?
**A.** 0.295

**Q.** How did the PBM binding z-score turn out when ACTTACGGGTCGACGAGGTTATAGCACGCGTATA was run?
**A.** 0.124

**Q.** With AGTCAAAGTTCTCTAGGTAACGTAAGATTCAGCT as the sequence, how does the PBM binding z-score read?
**A.** 0.22

**Q.** How did the PBM binding z-score turn out when AGAATGCGGTTATACGTAGATCAGGGAAGAAAGT was run?
**A.** -0.263

**Q.** How did the PBM binding z-score turn out when AGAATGAGGTTCAGATCAGGGAAACAGAATACAT was run?
**A.** -0.377

**Q.** CCTACTGGGCCATCAGGTCACTGATATCAACGTT was tested. Which PBM binding z-score did it give?
**A.** 0.277

**Q.** How did the PBM binding z-score turn out when CGTCCAAGGTCAGCAGGTTAGTGAAAGCGACGTG was run?
**A.** -0.206

**Q.** For CGTCCAAGGTGAATGCTAGGTCAGTGAAAGCATT, which PBM binding z-score is on record?
**A.** 0.158

**Q.** TGAATGAGGTTATAAGATCAGGGTACGTTGCAAA was tested. Which PBM binding z-score did it give?
**A.** 0.0526

**Q.** Which PBM binding z-score does the source give for TCTGCTAGCTCAACGATGGTCAGCTAATCTGCTA here?
**A.** -0.771

**Q.** How did the PBM binding z-score turn out when TCTTGTAGATCAAGCGGGTTAAGAAAGCCTGAGT was run?
**A.** -0.461

**Q.** With ATATGTAGGTTATTGGGTCATTCAGTTTGCGCAT as the sequence, how does the PBM binding z-score read?
**A.** 2.1

**Q.** Which PBM binding z-score does the source give for ATCTCTAGGTAACCAGTTCAGTGAAAGAGAGGAC here?
**A.** 0.481

**Q.** Which PBM binding z-score does the source give for TCTTGTAGACCAAGCAGGTTAAGAAAGCCTGAGT here?
**A.** -0.371

**Q.** How did the PBM binding z-score turn out when CCTACTGGGCCATTCAGAGCTCATTGATCATATG was run?
**A.** -0.476

**Q.** AGAATGAGGTTATTAAGATCAAGGAATTGCGGTC was tested. Which PBM binding z-score did it give?
**A.** 0.35
